From PubChem BioAssay
Sampled rows, rich in hits. Any-hit rate of the full collection: about 2.9%.
Wnt act: Wnt/beta-catenin pathway activation; Wnt/beta-catenin reporter cell assay, activator, plate reader; activation, % at 9.35 µM; 1.2% of 300,000 active; in the data active = activation above about 30%, passing the limit was not always enough; inconclusive = no clear call, values can overlap the other calls;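 note: 0% = neutral control wells and 100% = positive control wells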
MITF act: increases MITF-driven TRPM1 promoter luciferase signal. SK-MEL-5 TRPM1-promoter luciferase, 24 h; % of positive control, neutral wells = 0. activation, % at 12.5 µM. 0.75% of 300,000 active. AID 588334;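 active = mean activation of at least 80% with every replicate also reaching 80%; inconclusive = mean reaches 80% but some replicate falls short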;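 note: 0% = neutral control wells and 100% = parthenolide positive control wells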
NSD2 HMT inh: NSD2 (human) methyltransferase inhibition; O96028; NSD2 peptide methylation, AlphaScreen, 120 min; inhibition, % at 12.5 µM; 0.54% of 310,000 active; AID 743445; in the data active = inhibition above about 50%
TRPM1 prom inh: inhibitors of MITF-driven TRPM1 promoter in melanoma cells; SK-MEL-5 TRPM1 promoter luciferase, 24 h; inhibition, % at 12.5 µM; 0.83% of 330,000 active; AID 488899;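 active = mean inhibition across replicates of 60% or more, whatever share of single replicates reaches that level; inconclusive = some that reach 60%, reason not given; inactive = mean inhibition across replicates below 60%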
PfHsp90 set2: growth inhibition of yeast expressing Plasmodium Hsp90; S. cerevisiae expressing PfHsp90, BacTiter-Glo ATP, 48 h; yeast lacking PDR1 and PDR3 efflux regulators; inhibition, % at 9.4 µM; 0.32% of 310,000 active;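 active = every replicate shows inhibition above about 80%, whatever the replicate mean, limit read from the data; inconclusive = mean inhibition reaches the set limit but some replicate falls short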;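 note: 0% = DMSO neutral controls and 100% = 20 µM radicicol positive controls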
N-glyco inh: blocks N-linked glycosylation in D54 reporter cells. reporter increase, % at 12.5 µM. 0.23% of 360,000 active. AID 588692. D54 ERlucT glycosylation luciferase reporter, 24 h; percent of 100 nM tunicamycin response;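 active = mean luciferase reporter signal, scaled so untreated is 0 and the glycosylation-blocking control 100, at or above a set limit in every replicate; inconclusive = mean reaches the limit but not every replicate does; inactive = mean below the limit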;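 note: luciferase carries N-glycosylation sites so blocking glycosylation raises the light; 0% = median of neutral control wells and 100% = median of 100 nM tunicamycin wells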
The depositor's hits bear a star.

How did CC(C)c1ccc(NC(=O)CN2CCN(C(=O)C3CCCO3)CC2)cc1 (stereo unspecified) do in these assays?
Wnt act: 0.4; MITF act: 3.4; NSD2 HMT inh: -0.7; TRPM1 prom inh: -0.6; PfHsp90 set2: -6.6; N-glyco inh: 0.0

Results for CC(C)C(=O)Nc1cccc(-c2nc3ncccc3o2)c1 ?
Wnt act: -1.3; NSD2 HMT inh: -1.9; TRPM1 prom inh: -3.8; PfHsp90 set2: 14.0; N-glyco inh: 3.0

How did CC[C@]12c3[nH]c4cc(CCC(=O)N(C)C)ccc4c3CCN1C(=O)[C@@H](CC(=O)NC/C=C(\C)CCC=C(C)C)C[C@@H]2C(=O)N1CCN(C(=O)c2ccco2)CC1 do in these assays?
MITF act: -50.6; TRPM1 prom inh: 50.8; PfHsp90 set2: -2.7; N-glyco inh: 31.0*

What do the screens show for `CC(=O)N1CCN(c2ccc(N3CCN(Cc4ccccc4)[C@@H](C)C3)c(C)c2)[C@H](C)C1`?
Wnt act: -4.3

Results for Nc1ncn([C@@H]2O[C@H](CO)[C@@H](O)[C@H]2O)c(=O)n1 ?
Wnt act: -11.4; MITF act: -77.1; TRPM1 prom inh: 79.4*; PfHsp90 set2: -9.4; N-glyco inh: 3.3

What do the screens show for `COc1cccc(/C=N/NC(=O)C(=O)Nc2ccccc2OC(F)(F)C(F)F)c1O`?
Wnt act: -1.0; MITF act: -71.7; NSD2 HMT inh: -1.5; TRPM1 prom inh: 72.8*; PfHsp90 set2: 91.6*; N-glyco inh: -7.2

How did Cc1nc2ccc(NC(=O)c3cccs3)cc2s1 do in these assays?
Wnt act: 24.5; MITF act: 120.6*; NSD2 HMT inh: -1.2; TRPM1 prom inh: -112.0; PfHsp90 set2: 15.2; N-glyco inh: 0.4

How did Cc1ccc(NC(=O)CO/N=C/c2ccc(N(C)C)cc2)cc1 do in these assays?
Wnt act: -3.9; MITF act: 22.3; NSD2 HMT inh: -0.4; TRPM1 prom inh: -23.7; PfHsp90 set2: 11.0; N-glyco inh: 1.9

Results for CN(CCc1ccccn1)C(=O)[C@@H](Cc1ccccc1)NC(=O)[C@H]1O[C@@H](n2ccc(=O)[nH]c2=O)[C@H](O)[C@@H]1O ?
Wnt act: -7.9

What do the screens show for `COc1cc(OC)cc(C(=O)NNC(=O)c2nn(C)c(=O)c3ccccc23)c1`?
Wnt act: 0.4; MITF act: 1.2; NSD2 HMT inh: -1.1; TRPM1 prom inh: 0.1; PfHsp90 set2: 2.6; N-glyco inh: 6.6

How did Cc1ccccc1Cn1nnc(-c2cccc(C(=O)O)c2)n1 do in these assays?
Wnt act: 39.2*; MITF act: -0.6; NSD2 HMT inh: 0.4; TRPM1 prom inh: 4.8; N-glyco inh: -3.6

Results for Cc1cc(C)cc(NC(=O)COC(=O)c2cccc(S(=O)(=O)N3CCCCC3)c2)c1 ?
Wnt act: 32.5*; MITF act: -3.6; NSD2 HMT inh: -1.6; TRPM1 prom inh: 7.1; PfHsp90 set2: 1.5; N-glyco inh: 3.6

What do the screens show for `COc1cc(OC)cc(C(=O)Nc2ccccc2S(=O)(=O)N2CCCC2OC(C)=O)c1` (stereo unspecified)?
Wnt act: 3.0; MITF act: 0.7; NSD2 HMT inh: -3.0; TRPM1 prom inh: -0.6; PfHsp90 set2: 7.7; N-glyco inh: 6.2

Results for O=[N+]([O-])c1ccccc1N/N=C\c1ccccc1Cl ?
MITF act: 40.9; NSD2 HMT inh: 19.1; TRPM1 prom inh: -39.7; PfHsp90 set2: 13.8; N-glyco inh: 1.2

What do the screens show for `Cc1scc(C(=O)N/N=C/c2ccc([N+](=O)[O-])o2)c1C`?
Wnt act: 3.3; MITF act: -100.2; NSD2 HMT inh: 2.5; TRPM1 prom inh: 100.3*; N-glyco inh: 15.8

What do the screens show for `CCCCNC(=O)c1cc(-c2ccc(OC)cc2)on1`?
MITF act: 80.7*; NSD2 HMT inh: -3.4; TRPM1 prom inh: -76.1; N-glyco inh: -3.4

How did Cc1ccccc1NC(=O)C1CCCN1S(=O)(=O)c1ccccc1C(F)(F)F (stereo unspecified) do in these assays?
Wnt act: 49.9*; MITF act: -2.9; NSD2 HMT inh: -2.3; TRPM1 prom inh: 3.5; PfHsp90 set2: 10.7; N-glyco inh: 2.1

How did NC(=S)Nc1cccc(Cl)c1 do in these assays?
Wnt act: -0.5; MITF act: -2.0; NSD2 HMT inh: -1.2; TRPM1 prom inh: 3.4; PfHsp90 set2: -6.3; N-glyco inh: 0.1

What do the screens show for `CC[C@@H](C)[C@H](NC(=O)OCc1ccccc1)c1nnc([C@@H](NC(=O)OCc2ccccc2)[C@@H](C)CC)o1`?
Wnt act: -3.0; MITF act: 8.4; TRPM1 prom inh: -6.8; PfHsp90 set2: 22.2; N-glyco inh: -4.1

What do the screens show for `Cc1ccc(-c2nc3ccccc3c(=O)o2)cc1`?
Wnt act: 3.5; MITF act: 20.0; NSD2 HMT inh: -1.8; TRPM1 prom inh: -23.3; PfHsp90 set2: 14.4; N-glyco inh: 2.7

How did Cc1ccc(NC(=O)C(=O)Nc2ccc(C)cn2)nc1 do in these assays?
Wnt act: 1.8; MITF act: 78.6; NSD2 HMT inh: -1.5; TRPM1 prom inh: -77.1; PfHsp90 set2: -9.0; N-glyco inh: 1.0

Results for C=CCNC(=O)C1CC(=O)N(c2ccc(OCc3ccc(F)cc3)cc2)C1 (stereo unspecified) ?
Wnt act: 37.1*; MITF act: 46.6; NSD2 HMT inh: -4.7; TRPM1 prom inh: -51.9; PfHsp90 set2: 22.6; N-glyco inh: -8.7

How did Cc1cc(OCc2cc(C(=O)N(C)CC3CCOCC3)no2)cc(C)c1Cl do in these assays?
Wnt act: -3.6; MITF act: 47.3; NSD2 HMT inh: 0.7; TRPM1 prom inh: -42.8; PfHsp90 set2: -6.2; N-glyco inh: 0.5

What do the screens show for `Cc1cccc(-n2c(C)cc(/C=N/n3cnnc3)c2C)c1`?
MITF act: -8.9; NSD2 HMT inh: 8.7; TRPM1 prom inh: 7.3; PfHsp90 set2: -8.0; N-glyco inh: -0.2

What do the screens show for `CCc1ccc(/C=N/NC(=O)c2c[nH]c3ccccc23)s1`?
Wnt act: inconclusive; MITF act: 89.3*; NSD2 HMT inh: -1.7; TRPM1 prom inh: -85.6; PfHsp90 set2: 13.9; N-glyco inh: -1.3

How did COc1ccc(NC(=O)C2CCCN2S(=O)(=O)c2cccc3cccnc23)c(OC)c1 (stereo unspecified) do in these assays?
Wnt act: -2.7; MITF act: -10.6; TRPM1 prom inh: 13.5; PfHsp90 set2: 101.8*; N-glyco inh: -0.4

What do the screens show for `CN(c1ccc(NC(=O)CCc2cn(Cc3ccc(Br)cc3)c3ccccc23)cc1)c1ccccn1`?
Wnt act: -5.0; NSD2 HMT inh: 1.5

Results for CCOC(=O)c1csc(NC(=O)c2cccs2)n1 ?
Wnt act: 37.2*; MITF act: 95.2*; NSD2 HMT inh: -8.7; TRPM1 prom inh: -95.1; PfHsp90 set2: -14.5; N-glyco inh: -3.0

How did CN(C)c1ccc(C2NC(=O)c3ccccc3N2)cc1 (stereo unspecified) do in these assays?
Wnt act: 31.0*; MITF act: 77.2; NSD2 HMT inh: -1.0; TRPM1 prom inh: -115.7; PfHsp90 set2: -5.3; N-glyco inh: -6.9

What do the screens show for `Cc1ccc(N2C(=O)C3C4C=CC(CC4)C3C2=O)cc1[N+](=O)[O-]` (stereo unspecified)?
Wnt act: -1.6; NSD2 HMT inh: 0.5; TRPM1 prom inh: -2.4; PfHsp90 set2: -5.3; N-glyco inh: 1.2
